Shown are actives, neighbours in structure and some others; about 4.7% of the full set was active somewhere.
TRHR ag: agonists of human TRH receptor. activation, % at 2 µM. P34981. TRHR cells, calcium flux fluo-8, FDSS agonist mode. 0.18% of 360,000 active. AID 493084
Target sequence (P34981 whole entry, looked up): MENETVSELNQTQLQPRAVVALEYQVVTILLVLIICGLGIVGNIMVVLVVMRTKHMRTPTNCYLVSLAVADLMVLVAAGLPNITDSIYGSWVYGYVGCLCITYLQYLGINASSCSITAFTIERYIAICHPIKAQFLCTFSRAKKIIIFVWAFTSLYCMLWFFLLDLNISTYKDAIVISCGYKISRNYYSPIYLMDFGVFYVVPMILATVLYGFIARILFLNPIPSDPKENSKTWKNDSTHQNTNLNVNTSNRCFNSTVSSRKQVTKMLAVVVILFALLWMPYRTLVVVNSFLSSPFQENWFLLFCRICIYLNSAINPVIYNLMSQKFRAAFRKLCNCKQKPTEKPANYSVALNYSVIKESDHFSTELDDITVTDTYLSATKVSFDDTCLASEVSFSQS
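TRHR-expressing cells loaded with fluo-8 calcium dye; 23 nL library compound pin-transferred, kinetic FDSS fluorescence (Ex 480/Em 530) recorded about 180 s for agonist-induced calcium release, before a 10 nM TRH EC20 addition for potentiator mode.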
D1 agonist: activates the human D1 dopamine receptor; 1% of 360,000 active; P21728; AID 504660; activation, % at 2 µM; HEK293 T-REx D1 cells, calcium flux, agonist mode
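Inducible HEK293 T-REx D1 cells, force-coupled to calcium signalling, were plated at 4000 cells/well with tetracycline and held overnight at 30 C. After no-wash calcium dye loading, compound-evoked calcium rise over 180 s flagged agonists.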
D1 PAM: human D1 dopamine receptor positive modulation | P21728 | HEK293 TREx D1 cells, calcium flux, dopamine EC20 potentiation | potentiation, % at 10 µM | 0.036% of 360,000 active | AID 504651; in the data active means potentiation above about 30%
TRHR enhancer: allosterically enhances the human TRH receptor | P34981 | 0.66% of 360,000 active | AID 493056 | enhancement, % at 2 µM | TRHR cells, fluo-8 calcium fluorescence, EC20 TRH enhancement; in the data active means enhancement above about 30%
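TRHR-expressing cells loaded with fluo-8 calcium dye were read kinetically (ex 480/em 530) during compound addition, then stimulated with an EC20 of TRH (10 nM final). Enhancement of the Gq-mediated intracellular calcium response was scored.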
D1 antagonist: antagonists of human D1 dopamine receptor; HEK293 TREx D1 cells, calcium flux, dopamine EC80; hits give low values; activity change, negative = inhibition, % at 10 µM; 3.2% of 360,000 active; AID 504652; in the data active means activity change below about -30%
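Allosteric or orthosteric antagonism assessed as attenuation of the calcium response to EC80 dopamine, added 180 s after compound, in induced HEK293 Trex D1 cells loaded with no-wash calcium dye.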
Large screens that a line does not name were inactive. Unless noted, no stated cut-off is given here; in the data, active means activation above about 30%; inactive means the rest.

COc1ccccc1NS(=O)(=O)c1cccc(NC(=O)Nc2ccccc2)c1	D1 antagonist -33
CCCc1cc(=O)[nH]c2nnc(SCC(=O)Nc3cccc(C)c3)n12	none (no result: D1 antagonist)
Cc1ccc(N2CCN(C(=O)NC3CCCCC3)CC2)c(C)c1	none
CC1(C)Cc2c(cnn2-c2ccccc2)C(NC(=O)CCc2ccc(=O)[nH]n2)C1 (centres undefined)	none
COc1ccc(S(=O)(=O)N2CCN(CC(=O)Nc3ccc(F)c(F)c3)CC2)cc1	D1 antagonist -33
Cc1cccc(-c2nc3scc(CCNS(=O)(=O)c4ccc(F)cc4C)n3n2)c1	none (no result: D1 antagonist)
O=C(CCC(=O)Nc1ccccc1)N/N=C/c1ccco1	TRHR enhancer 38.0
Cc1ccc2[nH]c(CSc3nnc(NC(=O)c4ccccc4F)s3)cc(=O)c2c1	D1 antagonist -32
Cc1c(OCc2ccccc2)cccc1OCc1ccccc1	none
CCC(=O)N1CCc2cc(S(=O)(=O)CCC(=O)N3CCN(c4cc(C)ccc4C)CC3)ccc21	none
CCOc1ccc(NC2=C(Cl)C(=O)N(Cc3ccccc3)C2=O)cc1	D1 antagonist -30
C#CCOCCOCCOCCNc1nc(N2CCN(C(=O)CCCCCCCCCCNC(=O)[C@H](CCCCN)n3cc(C[C@@H](C)CC)nn3)CC2)nc(N2CCN(C(=O)CCCCCCCCCCNC(=O)[C@H](CCCN=C(N)N)n3cc(C[C@@H](C)CC)nn3)CC2)n1	none
C#CCOCCOCCOCCNc1nc(N2CCN(C(=O)CCCCCCCCCCNC(=O)[C@H](CCCN=C(N)N)n3cc(C[C@@H](C)CC)nn3)CC2)nc(N2CCN(C(=O)CCCCCCCCCCNC(=O)[C@@H]([C@H](C)CC)n3cc(CCCCCN)nn3)CC2)n1	D1 PAM 35.2
CCN(CC)CCN(Cc1cc2cc3c(cc2[nH]c1=O)OCCO3)C(=S)NC	D1 antagonist -31
Cc1ccc(-c2nc(CN3CCCC(C(=O)N4CCOCC4)C3)c(C)o2)cc1 (centres undefined)	D1 antagonist -33.8
CCOC(=O)C(Cc1c[nH]c2ccccc12)NC(=O)COc1ccc(CC)cc1 (centres undefined)	none
CCOc1ccc(NC(=O)c2oc3ccccc3c2NC(=O)c2c(F)cccc2F)cc1	none
CCC(=O)Nc1ccc(S(=O)(=O)N2CCc3ccccc32)cc1	D1 antagonist -40.8
O=[N+]([O-])c1ccc(N2CCN(C(=S)Nc3cccc(F)c3)CC2)cc1	D1 antagonist -38
NC(=O)CSc1nnnn1-c1cccc(O)c1	none
COc1ccc(C)cc1S(=O)(=O)N(CC(=O)NC1CCCC1)c1ccc(F)cc1	none
CCOC(=O)c1c(NC(=O)COc2cccc(C)c2C)sc2c1CCCCC2	D1 antagonist -44.0
COc1ccc(-c2cc(C(=O)N3CCN(c4ccccc4F)CC3)c3ccccc3n2)c(OC)c1	none
CCCn1nnnc1NC(=O)c1cc(Br)ccc1OC	TRHR enhancer 30
CC(C)(C)C1CCCCC1NC(=O)c1ccncc1 (centres undefined)	none
O=C(Nc1ccc2ccccc2n1)c1ccc(Cl)cc1	none
COc1ccccc1/C=C/CN1CCN(c2ccccc2)CC1	D1 antagonist -54
CCOc1ccccc1C(=O)Nc1ccc(NC(=O)c2ccccc2)cc1	TRHR enhancer 34
Cc1ccc(C)c(N2CCN(C(=O)c3cc(C)nc4c3c(C)nn4-c3cccc(F)c3)CC2)c1	none
CCOC(=O)c1oc2ccc(CNC(C)(C)C)c(Cl)c2c1C	D1 antagonist -52
COc1ccc(S(=O)(=O)N2CCN(CCOc3ccccc3Cl)CC2)cc1OC	D1 antagonist -51
Cc1nc(SCC(=O)c2ccc(Cl)cc2)c([N+](=O)[O-])[nH]1	D1 antagonist -40
CC(=O)c1ccc(N2CCN(C(=O)c3cc4c(s3)CCCC4)CC2)cc1	D1 antagonist -35
CSc1cc2c(s1)c1cnn(Cc3ccccc3F)c(=O)c1n2C	D1 PAM 38.2
COc1ccccc1NC(=O)Cc1c(C(=O)O)[nH]c2ccc(Cl)cc12	D1 agonist 30.9
CCc1ccccc1NC(=O)c1cc2nc(-c3ccc(Br)cc3)cc(C(F)(F)F)n2n1	none
CCOc1ccc(NC(=O)CC2C(=O)N(c3ccc(F)cc3)C(=O)N2CCc2sccc2C)cc1 (centres undefined)	TRHR enhancer 42
N#Cc1ccc(NC(=O)COCc2cc(-c3ccc(F)cc3)on2)cc1	none
CCC(=O)C1=C(c2ccc(C)cc2)N(C(=O)CC)n2c(nnc2C2CCCCC2)S1	none (no result: D1 antagonist)
O=S(=O)(Nc1nc2ccccc2nc1Nc1ccc(N2CCOCC2)cc1)c1cc(Cl)ccc1Cl	D1 antagonist -50
O=C(CCN1CCN(c2ccc(F)cc2)CC1)Nc1ccccc1F	none
CCc1nn2c(=O)cc(COC(=O)c3cccc(NC(=O)c4ccccc4C)c3)nc2s1	none
O=C(Nc1nnc(S(=O)(=O)N2CCCc3ccccc32)s1)c1ccccc1	D1 antagonist -32.8
COc1ccccc1C(=O)Nc1ccc(C(=O)N2CCCCC2)cc1	none
CCCNS(=O)(=O)c1ccc(Oc2ncc(C(F)(F)F)cc2Cl)cc1	D1 agonist 46
CC(C)CN1C(=O)c2ccc(NC(=O)c3cccs3)cc2C1=O	TRHR enhancer 37.6
C/C(=N\NC(=O)c1nnn(-c2nonc2N)c1-c1ccc2c(c1)OCO2)c1ccccc1	D1 agonist 34
CCOc1ccc(N=C2NC(=O)S/C2=C\c2ccc(N(C)C)cc2)cc1	D1 agonist 81
C[N+](C)(C)CCOc1ccc([N+](=O)[O-])cc1	D1 antagonist -31
O=C(O)CC1COc2ccccc2N1C(=O)c1ccccc1Cl (centres undefined)	none
Cc1nn(S(=O)(=O)c2ccc(C(C)C)cc2)c(C)c1S(=O)(=O)N1CCCCCC1	none
COc1ccccc1CNC(=O)OCc1nccnc1C(=O)Nc1ccc(Br)cn1	D1 antagonist -35
Cc1cc(C(=O)N2CCN(c3ccc([N+](=O)[O-])cc3)CC2)no1	none
CCn1cc(C(=O)NCCc2ccccc2)c(=O)c2cc(S(=O)(=O)N(C)C3CCCCC3)ccc21	none
CC/C(=N/Nc1cccc(Cl)c1)c1cnnc(SC)n1	D1 antagonist -37
CCCCC(CC)CNC(=O)c1ccc2c(=O)n(Cc3ccc(OC)cc3)c(=O)[nH]c2c1 (centres undefined)	none
CCC1=Nc2cc(C(=O)NCc3ccc(C)cc3)ccc2Sc2ccc(C)cc21	none
COc1cn(CC(=O)Nc2ccc(C)cc2)c(CN2CCCCC2)cc1=O	D1 antagonist -46

High-throughput results from PubChem BioAssay.
